Assay results: publication PMC13083723 (Patterns, 2026)
The whole screen tested about 5,400 compounds, of which about 190 (3.5%) showed an effect of 50% or more. For the sample, strong results were picked, then their nearest neighbours and some compounds at random.

Tested on: Vero-E6
Assay: primary screen, phospholipidosis by LipidTOX staining; higher = more effect of the substance
Details: 10 µM
How it was run: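 Drug-induced phospholipidosis detected with HCS LipidTOX Red reagent in Vero-E6 cells. Compounds tested at 10 μM, with amiodarone (10 μM) as positive control and DMSO (0.1 v/v %) as vehicle.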

Compound	result_ITMP [%]
C[C@@]1(O)[C@H](O)[C@@H](CO)O[C@H]1n1cnc2c(O)nc(N)nc21	7.18
CN1C2C[C@H](OC(=O)[C@H](CO)c3ccccc3)C[C@H]1[C@H]1OC21 (stereo partly drawn)	-1.02
CC(=O)O[C@H]1CC[C@@]2(C)C(=CC(=O)[C@@H]3[C@@H]2CC[C@]2(C)C(=O)CC[C@@H]32)C1	-7.66
N[C@@]1(C(=O)O)CC[C@H](C(=O)O)C1.N[C@]1(C(=O)O)CC[C@@H](C(=O)O)C1	-0.35
CN1[C@@H]2C[C@@H](O)C[C@H]1[C@@H]1O[C@@H]12	17.2
CNCCCN1c2ccccc2CCc2ccccc21	36.6
C[C@@H](O[C@H]1OCCN(Cc2n[nH]c(=O)[nH]2)[C@H]1c1ccc(F)cc1)c1cc(C(F)(F)F)cc(C(F)(F)F)c1	2.55
C=CC(=O)Nc1cccc(Oc2nc(Nc3ccc(N4CCN(C)CC4)cc3)ncc2Cl)c1	70.5
CCCNCC(O)COc1ccccc1C(=O)CCc1ccccc1 (stereo not drawn)	86.6
C[N+](C)(C)CC(=O)[O-]	-1.21
O=C(NCC(=O)N1CC[C@H](N[C@H]2CC[C@@](O)(c3ccc(-c4ncccn4)cn3)CC2)C1)c1cccc(C(F)(F)F)c1	-0.29
O=c1[nH]c2ccccc2n1CCCN1CCN(C(c2ccccc2)c2ccccc2)CC1	26.4
CCCN(CCC)C(=O)C(CCC(=O)[O-])NC(=O)c1ccccc1 (stereo not drawn)	-3.27
CC(=O)c1ccc2c(c1)N(CCCN1CCN(CCO)CC1)c1ccccc1S2	74.4
OC(CNc1ccccc1)Cn1c2ccc(Br)cc2c2cc(Br)ccc21 (stereo not drawn)	-2.55
NCCC(O)(P(=O)([O-])O)P(=O)([O-])O	-8.19
COc1cccc(CN2C[Si](C)(C)O[Si](C)(C)C2)c1	-1.81
CC[C@@H](C)C[C@@H](C)CCCCCCCCC(=O)N[C@H]1C[C@@H](O)[C@@H](NCCN)NC(=O)[C@@H]2[C@@H](O)CCN2C(=O)[C@H]([C@H](O)CCN)NC(=O)[C@H]([C@H](O)[C@@H](O)c2ccc(O)cc2)NC(=O)[C@@H]2C[C@@H](O)CN2C(=O)[C@H]([C@@H](C)O)NC1=O	-8.5
Cc1onc(O)c1CC(N)C(=O)O (racemic) [R4A_0004356_001 / SPE_A34716233]	0.42
COC(=O)C1=C(C)NC(C)=C(C(=O)NCCCN2CCC(c3ccccc3)(c3ccccc3)CC2)C1c1ccc([N+](=O)[O-])cc1 (stereo not drawn)	60.6
OC[C@@H](O)C(O[C@@H]1O[C@H](CO)[C@H](O)[C@H](O)[C@H]1O)[C@H](O)[C@@H](O)CO (stereo partly drawn)	-8.28
CN1CCN(c2ccc(OC(F)(F)F)c(Nc3ncc4c(n3)-c3c(c(C(N)=O)nn3CCO)CC4)c2)CC1	-0.49
CN/C(=N\C#N)NCCSCc1csc(N=C(N)N)n1	2.7
CNCCC(Oc1ccc(C(F)(F)F)cc1)c1ccccc1 (stereo not drawn)	54.3
CCn1cc(C(=O)[O-])c(=O)c2cc3c(cc21)OCO3	-4.34
Clc1ccc(Nc2nnc(Cc3ccncc3)c3ccccc23)cc1	-1.32

Compound	result_ITMP [%]
CC(C)[C@@H](C)/C=C/[C@@H](C)[C@H]1CC[C@H]2C3=CC=C4C[C@@H](O)CC[C@]4(C)[C@H]3CC[C@]12C	-5.48
c1ccc2c(Cc3c[nH]c4ccccc34)c[nH]c2c1	-4.8
CN1CCN(c2ccc(C(=O)Nc3n[nH]c4ccc(Cc5cc(F)cc(F)c5)cc34)c(NC3CCOCC3)c2)CC1	96.5
CCOC(=O)Nc1ccc2c(c1)N(C(=O)CCN1CCOCC1)c1ccccc1S2	-8.3
c1cc(Nc2cc(C3CC3)n[nH]2)nc(Nc2ccc3nc[nH]c3c2)n1	-1.4
CCC(=O)O[C@@H]1CC(=O)O[C@H](C)C/C=C/C=C/[C@H](OC(C)=O)[C@H](C)C[C@H](CC=O)[C@H](O[C@@H]2O[C@H](C)[C@@H](O[C@H]3C[C@@](C)(OC(C)=O)[C@@H](OC(=O)CC)[C@H](C)O3)[C@H](N(C)C)[C@H]2O)[C@H]1OC	7.16
Cn1cnc([N+](=O)[O-])c1Sc1[nH]cnc2ncnc1-2	-1.78
CCC(=O)Nc1cccc(Oc2nc(Nc3ccc(N4CCN(C)CC4)cc3OC)ncc2Cl)c1	-5.58
CS(=O)(=O)CCNCc1ccc(-c2ccc3ncnc(Nc4ccc(OCc5cccc(F)c5)c(Cl)c4)c3c2)o1	91.4
O=C(Nc1ccc(F)cc1)N1CCc2ccccc2C1c1ccc(C(F)(F)F)cc1 (stereo not drawn)	-0.7
OC[C@@H](O)[C@@H](O)[C@@H](O)CO	-6.6
c1cc2c(cc1[C@H]1OC[C@H]3[C@@H]1CO[C@@H]3c1ccc3c(c1)OCO3)OCO2	-6.11
Fc1ccc(C(OCCN2CCN(CCCc3ccccc3)CC2)c2ccc(F)cc2)cc1	24.8
CN(CCCN1c2ccccc2CCc2ccccc21)CC(=O)c1ccc(Cl)cc1	13.8
CNCc1ccc(C)c(NC(=O)c2ccc(Nc3nc(-c4ccccc4)c4ccccc4n3)cc2)c1	67.4
C[C@H](CCC(=O)O)[C@H]1CC[C@H]2[C@@H]3C[C@H](O)[C@@H]4C[C@H](O)CC[C@]4(C)[C@H]3CC[C@]12C	1.59
CC1(C)CCC(C)(C)c2c1cc(C(=O)Nc1cc(F)c(C(=O)O)c(F)c1)c(O)c2Cl	-2.47
Nc1c(CC(=O)[O-])cccc1C(=O)c1ccc(Br)cc1	0.95
CN(C(=O)Cc1ccc(Cl)c(Cl)c1)[C@H](CN1CCCC1)c1ccccc1	53.5
Cc1nc(Nc2cnn(C3CCNCC3)c2)nc2c1N(C)C(=O)c1cc3ccccc3cc1N2C	103
NC1(c2ccc(-c3nc4ccn5c(=O)[nH]nc5c4cc3-c3ccccc3)cc2)CCC1	87.1
O=S(=O)(c1cccc2cnccc12)N1CCNCC1	0.47
CCOc1cc(N2CCC(O)CC2)ccc1Nc1ncc2c(n1)N(C)c1ccccc1C(=O)N2C	4.79
C/C(=C\CNc1ncnc2nc[nH]c12)CO	-1.84
Cc1ncc(COP(=O)([O-])O)c(CN(CCN(CC(=O)[O-])Cc2c(COP(=O)(O)O)cnc(C)c2[O-])CC(=O)[O-])c1[O-].[Mn+2]	-10.5
COc1cc2c(Nc3ccc(Br)cc3F)ncnc2cc1OCC1CCN(C)CC1	105

Compound	result_ITMP [%]
CCn1c2ccccc2c2cc(Nc3ccnc(NCCCN4CCOCC4)n3)ccc21	57.6
CN1[C@@H]2CC[C@H]1C[C@@H](OC(=O)c1c[nH]c3ccccc13)C2.CN1[C@@H]2CC[C@H]1C[C@H](OC(=O)c1c[nH]c3ccccc13)C2	19.1
COc1ccc2cccc(N3CCN(CCNC(=O)c4ccc(F)cc4)CC3)c2c1	14
CCOC(=O)c1ccc(OCCC2CCN(c3ccc(C)nn3)CC2)cc1	-2.25
COc1cc2ncnc(Nc3ccc(Cl)cc3F)c2cc1OC	-0.91
NC[C@H]1O[C@H](O[C@H]2[C@H](O[C@@H]3O[C@H](CO)[C@@H](O)[C@H]3O)[C@@H](O)[C@H](N)C[C@@H]2N)[C@H](N)[C@@H](O)[C@@H]1O	-1.8
CC1(C)[C@@H]2CC[C@@]1(C)C(=O)C2 [R4A_0000828_001 / SPE_K15714472]	-1
c1ccc(CNc2ncnc3nc[nH]c23)cc1	-8.79
Cc1c(CN(C)C(=O)/C=C/C2=CNC3=NC(=O)CCC3=C2)oc2ccccc12	-2.49
CC[C@@]1(C2O[C@@H](C3O[C@@](O)(CO)[C@H](C)C[C@@H]3C)C[C@@H]2C)CC[C@H]([C@]2(C)CCC3(C[C@H](O)[C@@H](C)[C@@H]([C@H](C)[C@@H](OC)[C@H](C)C(=O)[O-])O3)O2)O1 (stereo partly drawn)	-2.43
CN1CCN(C2=Cc3ccccc3Oc3ccc(Cl)cc32)CC1	61.3
[Cl][Ru]([Cl])([Cl])[Cl].c1ccc2[nH]ncc2c1.c1ccc2[nH]ncc2c1	-2.33
Cc1nc2ccc(Oc3ccc(F)cc3)cc2c(=O)n1C[C@H]1CCCN(C(C)C)C1	56.3
CO/N=C(\C(=O)N[C@@H]1C(=O)N2C(C(=O)[O-])=C(COC(N)=O)CS[C@H]12)c1ccco1	-1.04
CN1c2c(nc(N)[nH]c2=O)NC[C@@H]1CNc1ccc(C(=O)N[C@@H](CCC(=O)[O-])C(=O)[O-])cc1	-7.73
Cn1cc(C2=C(c3cn(CCCSC(=N)N)c4ccccc34)C(=O)NC2=O)c2ccccc21	15.8
Cc1ccc(C)c(Oc2ccncc2C(=O)N2CCN(C3CC3)c3ccccc32)c1	-4.61
Clc1ccc2c(N3CCN(CCCN4CCN(c5ccnc6cc(Cl)ccc56)CC4)CC3)ccnc2c1	6.97
CCN1/C(=C/C(C)=O)Sc2ccc(OC)cc21	-4.89
COC(=O)C(c1ccccc1)C1CCCCN1 (stereo not drawn)	10.3
CCN(CCCc1ccccc1)CCCc1ccccc1	58.9
C=CCN1CCC23c4c5ccc(O)c4O[C@H]2C(=O)CC[C@@]3(O)[C@H]1C5	-3.91
Cc1ccc(NC(=O)c2cccc(N(C)C)c2)cc1NC(=O)c1ccc(O)cc1	-6.05
C=CCn1c(=O)c2cnc(Nc3ccc(N4CCN(C)CC4)cc3)nc2n1-c1cccc(C(C)(C)O)n1	32.4
O=S(=O)([O-])c1cc(I)c(O)c2ncccc12	-9.09
O=C([O-])C1=C(CSc2nnnn2CS(=O)(=O)[O-])CS[C@@H]2[C@H](NC(=O)[C@H](O)c3ccccc3)C(=O)N12	0.51
